Screens (PubChem)
In the library only some 7.3% were active in any assay of this set; here they are far more common.
AmpC detergent: AmpC beta-lactamase inhibition with detergent present; P00811; AmpC hydrolysis of nitrocefin, absorbance 480 nm, 0.01% Triton; Potency, µM (series often up to 114 µM), for inactives: top-dose activity change, negative = inhibition, actives largely listed as inhibitors; 370,000 tested, 0.041% active; AID 485294;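 also: potency is read from the fitted curve at half-maximal effect; 0% = no-compound wells and -100% = no-enzyme wells; nearly all actives have a fitted effect of over 25% in size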
Target sequence (P00811 whole entry, looked up): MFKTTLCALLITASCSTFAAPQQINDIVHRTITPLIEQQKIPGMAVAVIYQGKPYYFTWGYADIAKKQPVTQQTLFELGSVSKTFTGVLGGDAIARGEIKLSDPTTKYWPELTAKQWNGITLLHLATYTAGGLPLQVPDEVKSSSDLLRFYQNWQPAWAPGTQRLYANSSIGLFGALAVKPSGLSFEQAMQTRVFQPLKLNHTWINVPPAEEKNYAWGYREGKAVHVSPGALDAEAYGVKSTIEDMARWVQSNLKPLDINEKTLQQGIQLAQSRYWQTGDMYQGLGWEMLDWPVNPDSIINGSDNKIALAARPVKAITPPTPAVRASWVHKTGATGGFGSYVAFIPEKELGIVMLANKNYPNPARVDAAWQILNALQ
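AmpC (5.3 nM in the dispensed reagent) in 20 mM phosphate pH 7.0 with 0.01% (detergent screen) or 0.0001% Triton X-100 was preincubated with compounds for 15 min at room temperature. Nitrocefin was then added from an 800 uM solution, and hydrolysis was followed at 480 nm.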
AmpC no deterg: blocks E. coli AmpC beta-lactamase in detergent-free assay; AmpC nitrocefin hydrolysis, absorbance 480 nm, 0.0001% Triton; AID 485341; 330,000 tested, 0.52% active; Potency, µM (doses to about 57.1 µM), for the others: at the highest dose activity change, negative = inhibition, usual class: inhibitors; P00811;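 also: potency is read from the fitted curve at half-maximal effect; plate controls were no compound for no effect and no enzyme for full effect; nearly all actives have a fitted effect of over 20% in size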
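AmpC (5.3 nM in the dispensed reagent) in 20 mM phosphate pH 7.0 with 0.01% (detergent screen) or 0.0001% Triton X-100 was preincubated with compounds for 15 min at room temperature. Nitrocefin was then added from an 800 uM solution, and hydrolysis was followed at 480 nm.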
HCV inh: inhibitors of hepatitis C virus infection; 340,000 tested, 3.4% active; Potency, µM (highest dose often 41.8 µM), for the others: top-dose activity change, negative = inhibition, most hits filed as inhibitors; Huh7.5.1 HCVcc-Cre infection, luciferase reporter, 44 h; also: potency is read from the fitted curve at half-maximal effect
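Infectious HCV cell culture screen: compound-treated cells (1,000/well, pre-plated 4 h) are infected with HCVcc-Cre at roughly 0.5 moi and grown 44 h. Infection is quantified by luciferase signal after 15 min substrate incubation at room temperature.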
HCMV inh: inhibitors of human cytomegalovirus. AID 1259415. activity change, negative = inhibition, % at 57.5 µM. HFF cells, HCMV-luciferase reporter, 72 h; active compounds read low. 410,000 tested, 4.5% active; in the data active = activity change below about -60%; inconclusive = no clear call, values can overlap the other calls; inactive = above about -39%
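After 16 h attachment at 37C, HFF cells received test compound and HCMV-luciferase (1 PFU/cell); reporter luminescence read 72 h later, data normalized against buffer-only and known inhibitor Salinomycin.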
FMDV antiviral: blocks foot and mouth disease virus. FMDV antiviral cell-based qHTS. 410,000 tested, 1.2% active. Potency, µM (top dose mostly 57.9 µM), for the others: at the top dose activity change, negative = inhibition, hits mostly inhibitors. AID 1159524; calls by dose curve; tested in HEK293T cells; also: read-out not given here; potency is read from the fitted curve at half-maximal effect; nearly all actives have a fitted effect of over 45% in size
Numbers without * were called inactive; u = inconclusive; x = no result given; ! = not active in a repeat. Unless noted, calls follow the shape of the dose curve; as a rule, active = well fitted curve in the direction sought with a large enough effect; inconclusive = small, poorly fitted or top-dose-only effect, or another doubt; inactive = no such curve, though single readings can be large; an effect the other way counts as inactive or inconclusive. Unless noted, % is scaled to controls: 0 for no effect and ±100 for the full control effect.

SMILES	AmpC detergent	AmpC no deterg	HCV inh	HCMV inh	FMDV antiviral
O=C(NCCc1ccc(Cl)cc1Cl)c1cncc(Br)c1	2%	-27%	u	10	-22%
CCC1CCCCN1CCCNC(=O)c1ccc2c(c1)N(Cc1ccccc1F)C(=O)c1ccccc1S2(=O)=O (stereo unspecified)	15%	x	x	-101*	-7%
CN(Cc1ccccc1)C(=O)CCSc1nc(-c2ccc3c(c2)OCO3)cc(C(F)(F)F)n1	u	-24%	10µM*	-27	-18%
O=C(Nc1ccc(CN2CCOCC2)cc1)c1ccc(-c2ccc(Cl)cc2Cl)o1	0%	116%	u	-65*	u
Cc1cc(C)cc(NC(=O)/C(C#N)=C/c2cn(CC(=O)NCc3ccco3)c3ccccc23)c1	-12%	-16%	u	-85*	u
CCC(C(=O)NCCC1=CCCCC1)n1nc(C)c2c(C)n(-c3ccccc3)nc2c1=O (stereo unspecified)	-15%	54%	-17%	-29	-16%
CC(C)COc1ccc(Nc2ncnc3ccc(Br)cc23)cc1	-8%	x	x	-5	0%
CC(C)N1C(=O)/C(=C/C=C/c2ccco2)C(=O)N(Cc2ccco2)C1=O	-10%	-23%	u	-38	18µM*
Cc1cc(C)c(S(=O)(=O)/N=C2\C=C(NS(=O)(=O)c3ccccc3)C(=O)c3ccccc32)c(C)c1	-2%	-53%	9%	55	49%
CC1CCc2c(sc3ncnc(SCC(=O)N4CCN(C(=O)c5ccco5)CC4)c23)C1 (stereo unspecified)	-4%	-3%	x	x	x
CCOc1ccc(NC(=O)C2CCN(S(=O)(=O)c3c(C)noc3/C=C/c3ccco3)CC2)cc1	-1%	x	x	-78*	-27%
Cc1ccc(NC(=O)COc2ccc(S(=O)(=O)N3CCOCC3)cc2)cc1	-12%	1%	18%	-16	0%
O=C(O)CCC(=O)Nc1ccc(C(=O)OC2CCCCC2)cc1	-12%	-13%	7%	-3	x
O=C(CNC(=O)c1ccccc1)N/N=C/c1ccc([N+](=O)[O-])o1	u	-24%	u	-80*	0%
C[C@H](CO)N1C[C@H](C)[C@@H](CN(C)Cc2ccncc2)Oc2c(NC(=O)C3CC3)cccc2C1=O	x	1%	1%	-8	23%
O=C(CCC(=O)c1cccs1)NCCc1ccc(F)cc1	u	-39%	10%	8	-12%
COc1cc(C=O)c(Br)cc1OCc1ccc(C)cc1	-2%	-17%	-21%	6	x
NC(=O)NC(=O)CSc1nc2sc(-c3ccccc3)cc2c(=O)n1-c1ccccc1	-13%	-17%	1%	-70*	u
Cc1oc2ccc(O)cc2c1C(=O)c1ccc([N+](=O)[O-])cc1	-1%	-16%	-7%	-16	35µM*
COc1ccc(-c2csc3ncnc(N4CCN(CCO)CC4)c23)cc1	3%	19%	-18%	-31	6%
CCN1CCN(c2ccc(S(=O)(=O)N3CCOCC3)cc2NC(=O)C(C)Oc2cccc(Cl)c2)CC1 (stereo unspecified)	u	202%	u	-10	-13%
O=S(=O)(c1cccc(-c2csc(N/N=C/c3ccco3)n2)c1)N1CCOCC1	2%	-7%	u	u	28µM*
CS(=O)(=O)N(C(=O)NC(=O)NC12CC3CC(CC(C3)C1)C2)C1CCCCC1	1%	-26%	6%	-64*	-8%
Cc1ccc(-c2cn(-c3ccccc3)c3[n+]2CCCS3)cc1	u	4%	u	-93*	10µM*
COc1cccc(CNn2c(-c3cccc(C)c3)nc3ccccc3c2=O)c1	-2%	3%	u	-73*	x
SMILES	AmpC detergent	AmpC no deterg	HCV inh	HCMV inh	FMDV antiviral
CN1CCN(C(=O)c2cc3ccccc3oc2=O)CC1	6%	-8%	4%	2	4%
CCn1c(C)c(C(C)=O)c(N2CCN(c3ccc(F)cc3)CC2)nc1=S	1%	2%	-2%	50	-1%
CCc1nnc(NC(=O)CSC(=S)N2CCOCC2)s1	-3%	-11%	18%	-98*	-3%
O=C1/C(=C\c2ccc(Cl)c(Cl)c2)CN(C(=O)CCN2CCOCC2)C/C1=C/c1ccc(Cl)c(Cl)c1	x	x	u	-102*	3.2µM*
COc1ccc(NC(=O)CSc2n[nH]c(-c3ccccn3)n2)cc1	-10%	-28%	u	-17	4%
Cc1cccc(NC2=C/C(=N/S(=O)(=O)c3cccs3)c3ccccc3C2=O)c1	-11%	-39%	2.8µM*	62	u
COC(=O)COc1ccc(S(=O)(=O)Nc2ccc3c(c2)OCCO3)cc1Cl	-12%	-31%	10%	-1	-7%
Cc1cnc(N)nc1-c1ccccc1	x	x	x	-26	-11%
Cc1ccc(S(=O)(=O)NCc2ccc(C(=O)NC3CCC(O)CC3)cc2)cc1C (stereo unspecified)	-11%	-13%	14%	120	11%
COc1cccc(CNC(=O)Cn2ncc3c4ccccc4n(C)c3c2=O)c1	0%	x	x	17	-11%
Cc1ccc(-c2csc(NC(=O)CSc3nc4ccccc4c(=O)n3CCCN(C)C)n2)cc1	5%	144%	1.4µM*	24	2%
Cc1cc(C)cc(OCC(=O)OCC(=O)N(C)CC(=O)Nc2ccc(F)cc2)c1	u	33%	20%	-17	-7%
Cn1c(N2CCOCC2)c(/C=N/OC(=O)c2cccnc2Cl)c2ccccc21	-6%	2%	-2%	9	-17%
N/C(COc1cccc(Cl)c1)=N\NS(=O)(=O)c1ccccc1	2%	0.32µM*	u	-25	-10%
OCC1OC(n2cnc3c(Cl)ncnc32)C(O)C1O (stereo unspecified)	x	x	x	x	-11%
Cc1ccc(NC(=O)Nc2nnc(-c3ccncc3)s2)cc1C	-7%	-10%	u	-92*	u
COc1ccc(S(=O)(=O)N(CC(=O)N2CCOCC2)c2ccc(F)cc2)cc1OC	-2%	11%	15%	-26	5%
O=C(CCCCn1c(=O)c2ccccc2n(Cc2ccc(Cl)cc2)c1=O)NCc1ccco1	u	37%	13µM*!	42	u
COc1cc(CN2CCN(c3cccc(Cl)c3)CC2)cc(OC)c1OC	-6%	70%	-5%	29	-24%
Cc1cccc2c(=O)cc(C(F)(F)F)[nH]c12	-4%	-20%	-11%	-5	u
c1ccc(Sc2cccc3ccccc23)c(CNC2=NCCN2)c1	1%	-7%	u	-67*	u
O=C1/C(=C/c2ccc([N+](=O)[O-])cc2)C=C(c2ccccc2)N1c1ccccc1	-1%	-29%	3%	-21	x
NC(=O)COc1ccc(S(=O)(=O)N2CCCC2)cc1	x	x	x	-7	0%
Nc1nc(-c2ccc(F)cc2)cc(C(F)(F)F)n1	-9%	-11%	u	23	-19%
